Test results as given in PubChem BioAssay AID1159580 (chemical genetic matrix, 2015).
About 2,000 (36%) of roughly 5,500 compounds were called active. Not shown: some 18% with an inconclusive outcome. Cut-off read from the data, not from the text of the source: active = normalized growth mostly below about 0.91 (no sharp cut-off); inconclusive = no clear call, values can overlap the other calls; inactive = mostly above about 0.92. This is one part of the list.

Test: chemical genetic growth profiling, strain panel (AID 1159580);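 note: tested at 20 µM; growth read once vehicle control cultures reached saturation at 30 °C; 1 = growth at the plate median or of vehicle wells; lower values mean less growth of the strain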
Conditions: growth OD

Measured: normalized growth

C[C@H]1[C@H]2CCC3C4CC=C5C[C@@H](N(C)C)CC[C@]5(C)C4CC[C@@]32CN1C (some centres not stated)
inactive: S. cerevisiae deletion strains, locus YJR075W, strain HOC1, active compounds read low 0.974 | S. cerevisiae deletion strains, locus YKL009W, strain mrt4, active compounds read low 0.985 | S. cerevisiae deletion strains, locus YKL068W, active compounds read low 0.989 | S. cerevisiae deletion strains, locus YKL085W, strain MDH1 (second series), active compounds read low 0.997 | S. cerevisiae deletion strains, locus YKL085W, strain MDH1, active compounds read low 0.997 | S. cerevisiae deletion strains, locus YKL160W, strain elf1, active compounds read low 0.995 | S. cerevisiae deletion strains, locus YKL190W, strain CNB1, active compounds read low 0.98 | S. cerevisiae deletion strains, locus YKR001C, strain vps1, active compounds read low 0.989 | S. cerevisiae deletion strains, locus YKR026C, strain gcn3, active compounds read low 0.99 | S. cerevisiae deletion strains, locus YKR091W, strain srl3, active compounds read low 0.995 | S. cerevisiae deletion strains, locus YLL001W, strain dnm1, active compounds read low 0.98 | S. cerevisiae deletion strains, locus YLL026W, active compounds read low 0.987 | S. cerevisiae deletion strains, locus YLL041C, strain sdh2, active compounds read low 1 | S. cerevisiae deletion strains, locus YLR027C, strain aat2, active compounds read low 0.996 | S. cerevisiae deletion strains, locus YLR039C, strain RIC1, active compounds read low 1.01 | S. cerevisiae deletion strains, locus YLR058C, strain SHM2, active compounds read low 0.98 | S. cerevisiae deletion strains, locus YLR102C, strain apc9, active compounds read low 0.992 | S. cerevisiae deletion strains, locus YLR113W, strain HOG1, active compounds read low 1.02 | S. cerevisiae deletion strains, locus YLR221C, strain rsa3, active compounds read low 0.997 | S. cerevisiae deletion strains, locus YLR258W, strain gsy2, active compounds read low 0.975 | S. cerevisiae deletion strains, locus YLR262C, strain YPT6 (second series), active compounds read low 1 | S. cerevisiae deletion strains, locus YLR262C, strain YPT6, active compounds read low 0.962 | S. cerevisiae deletion strains, locus YLR268W, strain sec22, active compounds read low 1.02 | S. cerevisiae deletion strains, locus YLR320W, strain mms22, active compounds read low 0.955 | S. cerevisiae deletion strains, locus YLR330W, strain CHS5, active compounds read low 0.992 | S. cerevisiae deletion strains, locus YLR342W, strain FKS1 (second series), active compounds read low 0.986 | S. cerevisiae deletion strains, locus YLR342W, strain FKS1, active compounds read low 0.991 | S. cerevisiae deletion strains, locus YLR357W, strain rsc2, active compounds read low 0.955 | S. cerevisiae deletion strains, locus YLR370C, strain arc18, active compounds read low 0.992 | S. cerevisiae deletion strains, locus YLR371W, strain rom2, active compounds read low 0.981 | S. cerevisiae deletion strains, locus YLR384C, strain iki3, active compounds read low 0.983 | S. cerevisiae deletion strains, locus YLR418C, strain cdc73, active compounds read low 0.937 | S. cerevisiae deletion strains, locus YML016C, strain PPZ1, active compounds read low 0.993 | S. cerevisiae deletion strains, locus YML032C, strain rad52, active compounds read low 0.94 | S. cerevisiae deletion strains, locus YML120C, strain ndi1, active compounds read low 1.01 | S. cerevisiae deletion strains, locus YML124C, strain tub3, active compounds read low 0.996 | S. cerevisiae deletion strains, locus YMR058W, strain fet3, active compounds read low 0.993 | S. cerevisiae deletion strains, locus YMR078C, strain ctf18, active compounds read low 0.988 | S. cerevisiae deletion strains, locus YMR125W, strain sto1, active compounds read low 0.947 | S. cerevisiae deletion strains, locus YMR129W, active compounds read low 0.997 | S. cerevisiae deletion strains, locus YMR205C, strain PFK2, active compounds read low 0.935 | S. cerevisiae deletion strains, locus YMR223W, strain ubp8, active compounds read low 0.972 | S. cerevisiae deletion strains, locus YMR231W, strain pep5, active compounds read low 0.994 | S. cerevisiae deletion strains, locus YMR263W, strain SAP30, active compounds read low 0.987 | S. cerevisiae deletion strains, locus YMR307W, strain GAS1, active compounds read low 0.874 | S. cerevisiae deletion strains, locus YNL067W, strain RPL9B, active compounds read low 0.978 | S. cerevisiae deletion strains, locus YNL071W, strain lat1, active compounds read low 0.987 | S. cerevisiae deletion strains, locus YNL128W, strain TEP1, active compounds read low 0.981 | S. cerevisiae deletion strains, locus YNL153C, strain GIM3, active compounds read low 0.982 | S. cerevisiae deletion strains, locus YNL183C, strain NPR1, active compounds read low 0.973 | S. cerevisiae deletion strains, locus YNL209W, strain ssb2, active compounds read low 1 | S. cerevisiae deletion strains, locus YNL233W, strain BNI4, active compounds read low 1 | S. cerevisiae deletion strains, locus YNL248C, strain rpa49, active compounds read low 0.991 | S. cerevisiae deletion strains, locus YNL250W, strain rad50, active compounds read low 0.965 | S. cerevisiae deletion strains, locus YNL271C, strain bni1, active compounds read low 0.988 | S. cerevisiae deletion strains, locus YNL298W, strain CLA4, active compounds read low 0.977 | S. cerevisiae deletion strains, locus YNL307C, strain MCK1, active compounds read low 0.988 | S. cerevisiae deletion strains, locus YNL322C, strain KRE1 (second series), active compounds read low 0.992 | S. cerevisiae deletion strains, locus YNL322C, strain KRE1, active compounds read low 0.994 | S. cerevisiae deletion strains, locus YNR049C, strain mso1, active compounds read low 0.997 | S. cerevisiae deletion strains, locus YNR052C, strain pop2, active compounds read low 0.978 | S. cerevisiae deletion strains, locus YOL006C, strain TOP1, active compounds read low 0.991 | S. cerevisiae deletion strains, locus YOL012C, strain htz1 0.864 | S. cerevisiae deletion strains, locus YOL147C, strain pex11, active compounds read low 0.991 | S. cerevisiae deletion strains, locus YOR001W, strain rrp6, active compounds read low 1.02 | S. cerevisiae deletion strains, locus YOR061W, strain CKA2, active compounds read low 0.96 | S. cerevisiae deletion strains, locus YOR069W, strain VPS5, active compounds read low 1 | S. cerevisiae deletion strains, locus YOR070C, strain gyp1, active compounds read low 0.993 | S. cerevisiae deletion strains, locus YOR080W, strain dia2, active compounds read low 0.978 | S. cerevisiae deletion strains, locus YOR083W, strain WHI5, active compounds read low 1 | S. cerevisiae deletion strains, locus YOR106W, strain vam3, active compounds read low 1 | S. cerevisiae deletion strains, locus YOR136W, strain idh2, active compounds read low 0.991 | S. cerevisiae deletion strains, locus YOR144C, strain elg1, active compounds read low 0.991 | S. cerevisiae deletion strains, locus YOR184W, strain ser1, active compounds read low 0.963 | S. cerevisiae deletion strains, locus YOR231W, strain MKK1, active compounds read low 1.01 | S. cerevisiae deletion strains, locus YOR265W, strain rbl2, active compounds read low 0.991 | S. cerevisiae deletion strains, locus YOR270C, strain vph1, active compounds read low 1 | S. cerevisiae deletion strains, locus YOR290C, strain snf2, active compounds read low 0.96 | S. cerevisiae deletion strains, locus YOR316C, strain cot1, active compounds read low 0.989 | S. cerevisiae deletion strains, locus YPL051W, strain arl3, active compounds read low 1 | S. cerevisiae deletion strains, locus YPL055C, strain LGE1, active compounds read low 0.952 | S. cerevisiae deletion strains, locus YPL078C, strain atp4, active compounds read low 1.01 | S. cerevisiae deletion strains, locus YPL106C, strain sse1, active compounds read low 0.977 | S. cerevisiae deletion strains, locus YPL240C, strain hsp82, active compounds read low 0.993 | S. cerevisiae deletion strains, locus YPL241C, strain CIN2, active compounds read low 0.994 | S. cerevisiae deletion strains, locus YPL256C, strain CLN2, active compounds read low 1.01 | S. cerevisiae deletion strains, locus YPR119W, strain clb2, active compounds read low 1.01 | S. cerevisiae deletion strains, locus YPR141C, strain kar3, active compounds read low 0.98 | S. cerevisiae deletion strains, locus YPR163C, strain tif3, active compounds read low 0.986 | S. cerevisiae deletion strains, locus YPR167C, strain met16, active compounds read low 0.987 | S. cerevisiae deletion strains, strain wtn01, active compounds read low 1.02 | S. cerevisiae strains, strain wild type, active compounds read low 0.981
